The source of these data is ChEMBL document CHEMBL1961873, “Compounds: GSK PKIS; Assays: Nanosyn kinase panel” (2012).

In test [1] the target is Fibroblast growth factor receptor 4 (Homo sapiens) (UniProt P22455). The following applies: at 1 µM.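 Further: reported figure is the averaged percent inhibition of FGFR4, from the GSK PKIS kinase screening panel.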
The target of test [2] is Tyrosine-protein kinase Fgr (Homo sapiens) (UniProt P09769). The following applies: at 0.1 µM.
Test [3] has the same target. The following applies: at 1 µM.
Test [4] deals with Vascular endothelial growth factor receptor 1 (Homo sapiens) (UniProt P17948). Conditions: at 0.1 µM.
Sequence of Vascular endothelial growth factor receptor 1 (Homo sapiens) (P17948 whole entry): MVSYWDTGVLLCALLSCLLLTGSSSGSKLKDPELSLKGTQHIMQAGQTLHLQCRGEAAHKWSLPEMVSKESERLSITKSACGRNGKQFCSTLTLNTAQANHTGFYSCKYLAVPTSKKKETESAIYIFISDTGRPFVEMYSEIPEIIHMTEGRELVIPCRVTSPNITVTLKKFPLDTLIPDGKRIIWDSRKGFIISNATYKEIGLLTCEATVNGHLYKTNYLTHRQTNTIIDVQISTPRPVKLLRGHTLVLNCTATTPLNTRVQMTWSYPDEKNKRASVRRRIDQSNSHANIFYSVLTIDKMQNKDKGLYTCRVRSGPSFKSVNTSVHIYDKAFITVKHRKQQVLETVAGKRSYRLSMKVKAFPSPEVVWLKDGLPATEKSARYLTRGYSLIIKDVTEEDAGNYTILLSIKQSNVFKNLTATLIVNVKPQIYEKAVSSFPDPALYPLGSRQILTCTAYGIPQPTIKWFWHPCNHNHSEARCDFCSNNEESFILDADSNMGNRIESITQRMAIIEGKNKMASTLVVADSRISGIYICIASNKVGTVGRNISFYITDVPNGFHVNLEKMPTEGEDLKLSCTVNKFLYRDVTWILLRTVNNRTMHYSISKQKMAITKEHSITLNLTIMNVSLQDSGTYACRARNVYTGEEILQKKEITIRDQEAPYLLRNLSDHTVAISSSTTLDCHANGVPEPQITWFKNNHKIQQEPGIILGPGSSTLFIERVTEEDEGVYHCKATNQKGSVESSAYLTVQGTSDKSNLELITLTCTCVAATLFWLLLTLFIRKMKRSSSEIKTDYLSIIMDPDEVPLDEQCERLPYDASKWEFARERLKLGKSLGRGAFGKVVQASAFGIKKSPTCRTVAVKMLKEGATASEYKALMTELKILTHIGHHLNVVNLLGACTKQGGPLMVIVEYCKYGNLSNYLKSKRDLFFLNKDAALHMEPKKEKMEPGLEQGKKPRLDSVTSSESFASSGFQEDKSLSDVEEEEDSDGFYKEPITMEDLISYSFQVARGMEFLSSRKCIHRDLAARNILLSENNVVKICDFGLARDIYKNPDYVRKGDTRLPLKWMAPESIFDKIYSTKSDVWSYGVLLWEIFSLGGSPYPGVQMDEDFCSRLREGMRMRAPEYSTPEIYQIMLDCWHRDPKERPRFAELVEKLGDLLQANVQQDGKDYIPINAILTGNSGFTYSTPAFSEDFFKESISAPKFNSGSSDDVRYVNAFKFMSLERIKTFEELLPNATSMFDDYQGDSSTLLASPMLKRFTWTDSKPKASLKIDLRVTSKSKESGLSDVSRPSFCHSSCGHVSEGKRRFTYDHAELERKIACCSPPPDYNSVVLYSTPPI
Test [5] shares this target. The following applies: at 1 µM.
Test [6] has as its target Receptor-type tyrosine-protein kinase FLT3 (Homo sapiens) (UniProt P36888). Conditions: at 0.1 µM.
For test [7] the target is unchanged. The following applies: at 1 µM.
For test [8], the system named is T1, Receptor-type tyrosine-protein kinase FLT3 (Homo sapiens), P36888 [D835Y].
T1 sequence (whole entry): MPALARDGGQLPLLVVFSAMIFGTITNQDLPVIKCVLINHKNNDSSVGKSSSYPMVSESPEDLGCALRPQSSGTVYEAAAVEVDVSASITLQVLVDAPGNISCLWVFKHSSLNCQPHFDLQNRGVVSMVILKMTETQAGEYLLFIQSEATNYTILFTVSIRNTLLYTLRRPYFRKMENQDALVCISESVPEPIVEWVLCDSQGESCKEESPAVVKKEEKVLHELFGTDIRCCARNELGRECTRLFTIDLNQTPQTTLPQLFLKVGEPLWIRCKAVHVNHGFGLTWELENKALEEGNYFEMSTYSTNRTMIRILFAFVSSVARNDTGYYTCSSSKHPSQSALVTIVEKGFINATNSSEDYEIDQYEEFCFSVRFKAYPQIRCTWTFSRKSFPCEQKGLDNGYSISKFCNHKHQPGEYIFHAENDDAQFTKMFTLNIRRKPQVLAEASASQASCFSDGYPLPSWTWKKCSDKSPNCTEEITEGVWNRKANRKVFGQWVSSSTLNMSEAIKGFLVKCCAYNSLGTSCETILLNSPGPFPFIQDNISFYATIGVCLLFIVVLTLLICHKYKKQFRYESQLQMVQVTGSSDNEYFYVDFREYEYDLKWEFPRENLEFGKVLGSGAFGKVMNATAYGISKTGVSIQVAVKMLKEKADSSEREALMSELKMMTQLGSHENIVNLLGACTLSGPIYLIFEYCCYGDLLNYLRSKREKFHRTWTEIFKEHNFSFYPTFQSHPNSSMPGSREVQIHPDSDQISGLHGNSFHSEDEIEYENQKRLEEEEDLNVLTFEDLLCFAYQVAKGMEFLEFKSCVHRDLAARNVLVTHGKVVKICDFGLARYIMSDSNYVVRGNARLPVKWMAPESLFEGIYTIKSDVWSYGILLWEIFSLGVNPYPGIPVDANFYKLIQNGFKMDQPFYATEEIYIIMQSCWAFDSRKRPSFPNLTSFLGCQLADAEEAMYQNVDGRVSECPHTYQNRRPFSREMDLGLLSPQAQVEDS
Conditions: at 0.1 µM.

Test [9] addresses Non-receptor tyrosine-protein kinase TYK2 (Homo sapiens) (UniProt P29597). Conditions: at 1 µM.
The target in test [10] is T2, Tyrosine-protein kinase receptor TYRO3 (Homo sapiens) (UniProt Q06418).
T2 sequence (whole entry): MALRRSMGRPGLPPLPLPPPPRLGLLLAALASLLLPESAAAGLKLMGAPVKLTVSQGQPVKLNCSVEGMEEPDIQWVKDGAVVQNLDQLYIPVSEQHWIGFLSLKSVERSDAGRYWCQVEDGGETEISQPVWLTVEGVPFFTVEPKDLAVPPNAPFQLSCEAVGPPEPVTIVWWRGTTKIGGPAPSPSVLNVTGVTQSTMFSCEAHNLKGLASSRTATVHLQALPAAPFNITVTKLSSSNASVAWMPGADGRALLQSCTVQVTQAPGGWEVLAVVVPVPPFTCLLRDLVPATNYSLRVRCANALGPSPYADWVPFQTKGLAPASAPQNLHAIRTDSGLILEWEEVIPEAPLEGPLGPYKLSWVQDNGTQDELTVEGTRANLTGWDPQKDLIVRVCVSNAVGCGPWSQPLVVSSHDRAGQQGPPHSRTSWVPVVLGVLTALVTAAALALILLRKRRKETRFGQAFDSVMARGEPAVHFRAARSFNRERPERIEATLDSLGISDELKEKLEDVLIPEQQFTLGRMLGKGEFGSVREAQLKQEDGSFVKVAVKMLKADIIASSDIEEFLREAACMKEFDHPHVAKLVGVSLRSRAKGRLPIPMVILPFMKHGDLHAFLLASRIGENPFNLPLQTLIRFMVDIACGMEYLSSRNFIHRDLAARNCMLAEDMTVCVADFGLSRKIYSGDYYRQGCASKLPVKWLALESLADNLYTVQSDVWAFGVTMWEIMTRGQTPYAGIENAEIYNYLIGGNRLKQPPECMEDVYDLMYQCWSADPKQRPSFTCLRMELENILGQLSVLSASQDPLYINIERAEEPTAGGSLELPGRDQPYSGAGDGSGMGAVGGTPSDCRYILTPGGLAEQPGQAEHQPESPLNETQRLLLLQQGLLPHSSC
The following applies: at 0.1 µM.

Test [11] has as its target T2, Tyrosine-protein kinase receptor TYRO3 (Homo sapiens). Conditions: at 1 µM.
Test [12] has as its target Tyrosine-protein kinase Yes (Homo sapiens) (UniProt P07947). The following applies: at 0.1 µM.
For test [13] the target is unchanged. The following applies: at 1 µM.
Test [14] deals with T3, Tyrosine-protein kinase ZAP-70 (Homo sapiens) (UniProt P43403).
T3 sequence (whole entry): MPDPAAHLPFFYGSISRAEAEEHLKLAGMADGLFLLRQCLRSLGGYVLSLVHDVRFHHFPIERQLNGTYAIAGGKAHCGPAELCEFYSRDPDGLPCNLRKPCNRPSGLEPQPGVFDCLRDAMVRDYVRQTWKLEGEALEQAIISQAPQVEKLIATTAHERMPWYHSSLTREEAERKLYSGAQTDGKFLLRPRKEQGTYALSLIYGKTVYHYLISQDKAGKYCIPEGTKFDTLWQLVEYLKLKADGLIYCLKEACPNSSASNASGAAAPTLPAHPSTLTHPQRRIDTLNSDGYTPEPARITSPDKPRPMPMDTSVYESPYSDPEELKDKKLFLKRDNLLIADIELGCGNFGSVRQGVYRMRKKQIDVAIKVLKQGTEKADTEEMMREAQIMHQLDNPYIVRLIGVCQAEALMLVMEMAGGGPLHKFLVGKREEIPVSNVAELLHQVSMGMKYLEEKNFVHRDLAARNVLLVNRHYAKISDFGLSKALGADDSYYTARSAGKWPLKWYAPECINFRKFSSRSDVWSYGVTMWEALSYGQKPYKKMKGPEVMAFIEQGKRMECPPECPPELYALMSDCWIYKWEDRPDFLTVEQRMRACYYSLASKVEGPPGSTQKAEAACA
The following applies: at 0.1 µM.

Test [15] deals with T3, Tyrosine-protein kinase ZAP-70 (Homo sapiens). Conditions: at 1 µM.
For test [16], the target named is Serine/threonine-protein kinase B-raf (Homo sapiens) (UniProt P15056). Conditions: at 0.1 µM.
Test [17] shares this target. Conditions: at 1 µM.
Test [18] relates to Serine/threonine-protein kinase B-raf (Homo sapiens), P15056 [V600E]. Conditions: at 0.1 µM.
Test [19] has the same test system. The following applies: at 1 µM.
Test [20] addresses RAF proto-oncogene serine/threonine-protein kinase (Homo sapiens) (UniProt P04049). Conditions: at 0.1 µM.

Sequence of Tyrosine-protein kinase Yes (Homo sapiens) (P07947 2-543 limits assumed): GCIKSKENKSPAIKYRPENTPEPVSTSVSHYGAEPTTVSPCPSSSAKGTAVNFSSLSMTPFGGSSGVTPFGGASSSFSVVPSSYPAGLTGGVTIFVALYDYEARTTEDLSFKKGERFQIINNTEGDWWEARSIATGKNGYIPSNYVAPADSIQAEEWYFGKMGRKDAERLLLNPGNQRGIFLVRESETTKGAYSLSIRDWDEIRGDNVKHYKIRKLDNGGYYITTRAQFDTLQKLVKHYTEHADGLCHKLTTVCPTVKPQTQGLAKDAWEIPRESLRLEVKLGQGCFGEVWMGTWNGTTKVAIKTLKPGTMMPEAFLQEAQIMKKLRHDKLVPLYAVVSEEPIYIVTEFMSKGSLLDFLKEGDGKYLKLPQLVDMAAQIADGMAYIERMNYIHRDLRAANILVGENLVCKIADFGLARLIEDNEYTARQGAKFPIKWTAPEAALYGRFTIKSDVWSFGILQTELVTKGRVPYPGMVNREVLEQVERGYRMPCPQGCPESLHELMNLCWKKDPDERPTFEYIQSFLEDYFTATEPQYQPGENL
Sequence of Non-receptor tyrosine-protein kinase TYK2 (Homo sapiens) (P29597 whole entry): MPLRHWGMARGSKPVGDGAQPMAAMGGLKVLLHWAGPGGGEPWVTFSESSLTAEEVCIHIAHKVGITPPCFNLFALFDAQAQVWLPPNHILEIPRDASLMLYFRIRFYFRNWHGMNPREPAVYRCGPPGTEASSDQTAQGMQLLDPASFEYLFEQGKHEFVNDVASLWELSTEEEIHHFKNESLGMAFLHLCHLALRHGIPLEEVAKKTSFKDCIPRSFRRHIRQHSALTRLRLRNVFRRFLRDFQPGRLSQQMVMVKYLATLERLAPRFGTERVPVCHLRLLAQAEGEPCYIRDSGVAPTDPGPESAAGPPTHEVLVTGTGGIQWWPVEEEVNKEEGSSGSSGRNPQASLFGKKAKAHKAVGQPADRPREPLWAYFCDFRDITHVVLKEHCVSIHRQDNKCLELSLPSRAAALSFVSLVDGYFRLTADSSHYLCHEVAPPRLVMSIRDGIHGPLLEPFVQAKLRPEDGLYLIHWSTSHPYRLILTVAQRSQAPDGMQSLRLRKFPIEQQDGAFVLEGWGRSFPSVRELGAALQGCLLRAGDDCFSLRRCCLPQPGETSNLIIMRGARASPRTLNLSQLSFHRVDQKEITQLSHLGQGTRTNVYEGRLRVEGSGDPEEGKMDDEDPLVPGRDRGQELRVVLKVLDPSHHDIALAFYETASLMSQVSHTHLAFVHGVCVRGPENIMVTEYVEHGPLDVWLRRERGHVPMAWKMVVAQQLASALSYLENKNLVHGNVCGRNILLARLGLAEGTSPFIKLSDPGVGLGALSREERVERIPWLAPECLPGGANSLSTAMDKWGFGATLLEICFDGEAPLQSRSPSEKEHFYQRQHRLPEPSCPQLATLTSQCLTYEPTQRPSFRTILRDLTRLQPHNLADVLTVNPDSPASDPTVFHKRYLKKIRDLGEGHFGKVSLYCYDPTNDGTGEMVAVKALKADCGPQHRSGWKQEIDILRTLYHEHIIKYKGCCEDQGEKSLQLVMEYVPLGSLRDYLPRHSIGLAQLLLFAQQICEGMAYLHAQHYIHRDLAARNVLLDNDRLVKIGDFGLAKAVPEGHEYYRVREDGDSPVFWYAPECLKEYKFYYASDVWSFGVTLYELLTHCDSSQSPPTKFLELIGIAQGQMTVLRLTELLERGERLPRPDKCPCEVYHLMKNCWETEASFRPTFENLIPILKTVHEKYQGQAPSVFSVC
Sequence of Tyrosine-protein kinase Fgr (Homo sapiens) (P09769 2-529 limits assumed): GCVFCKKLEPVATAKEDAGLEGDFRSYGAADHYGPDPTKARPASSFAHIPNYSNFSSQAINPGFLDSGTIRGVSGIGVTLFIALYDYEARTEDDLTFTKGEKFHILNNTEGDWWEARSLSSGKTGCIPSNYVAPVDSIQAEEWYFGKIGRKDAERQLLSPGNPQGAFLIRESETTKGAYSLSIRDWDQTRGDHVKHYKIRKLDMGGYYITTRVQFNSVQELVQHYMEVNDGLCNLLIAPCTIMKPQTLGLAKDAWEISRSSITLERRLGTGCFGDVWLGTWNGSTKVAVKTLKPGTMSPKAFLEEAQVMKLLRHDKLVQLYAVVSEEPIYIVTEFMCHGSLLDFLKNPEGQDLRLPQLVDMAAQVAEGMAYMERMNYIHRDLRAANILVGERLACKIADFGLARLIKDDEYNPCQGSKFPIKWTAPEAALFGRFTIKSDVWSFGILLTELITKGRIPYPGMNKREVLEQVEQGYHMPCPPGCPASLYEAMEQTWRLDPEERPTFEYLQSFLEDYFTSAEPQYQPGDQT
Sequence of Fibroblast growth factor receptor 4 (Homo sapiens) (P22455 22-802 limits assumed): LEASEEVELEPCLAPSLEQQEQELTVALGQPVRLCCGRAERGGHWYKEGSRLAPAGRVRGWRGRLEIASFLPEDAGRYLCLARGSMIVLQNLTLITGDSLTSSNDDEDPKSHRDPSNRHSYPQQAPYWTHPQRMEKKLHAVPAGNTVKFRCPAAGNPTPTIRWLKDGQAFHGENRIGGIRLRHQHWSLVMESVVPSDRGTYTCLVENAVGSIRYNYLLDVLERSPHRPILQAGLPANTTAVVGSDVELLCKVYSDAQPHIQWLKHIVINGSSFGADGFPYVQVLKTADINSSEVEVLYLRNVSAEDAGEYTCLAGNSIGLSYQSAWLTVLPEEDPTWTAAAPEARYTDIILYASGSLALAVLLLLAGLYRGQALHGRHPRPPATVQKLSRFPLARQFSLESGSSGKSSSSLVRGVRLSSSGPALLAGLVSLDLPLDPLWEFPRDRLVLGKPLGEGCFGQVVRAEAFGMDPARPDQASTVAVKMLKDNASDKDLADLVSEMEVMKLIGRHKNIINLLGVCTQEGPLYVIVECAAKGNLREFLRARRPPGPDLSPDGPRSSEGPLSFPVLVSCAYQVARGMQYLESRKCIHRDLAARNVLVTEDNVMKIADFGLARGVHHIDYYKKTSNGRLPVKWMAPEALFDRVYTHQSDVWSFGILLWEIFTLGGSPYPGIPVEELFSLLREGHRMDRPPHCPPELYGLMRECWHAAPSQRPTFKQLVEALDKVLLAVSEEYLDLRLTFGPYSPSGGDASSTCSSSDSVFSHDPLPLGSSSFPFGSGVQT
Sequence of RAF proto-oncogene serine/threonine-protein kinase (Homo sapiens) (P04049 whole entry): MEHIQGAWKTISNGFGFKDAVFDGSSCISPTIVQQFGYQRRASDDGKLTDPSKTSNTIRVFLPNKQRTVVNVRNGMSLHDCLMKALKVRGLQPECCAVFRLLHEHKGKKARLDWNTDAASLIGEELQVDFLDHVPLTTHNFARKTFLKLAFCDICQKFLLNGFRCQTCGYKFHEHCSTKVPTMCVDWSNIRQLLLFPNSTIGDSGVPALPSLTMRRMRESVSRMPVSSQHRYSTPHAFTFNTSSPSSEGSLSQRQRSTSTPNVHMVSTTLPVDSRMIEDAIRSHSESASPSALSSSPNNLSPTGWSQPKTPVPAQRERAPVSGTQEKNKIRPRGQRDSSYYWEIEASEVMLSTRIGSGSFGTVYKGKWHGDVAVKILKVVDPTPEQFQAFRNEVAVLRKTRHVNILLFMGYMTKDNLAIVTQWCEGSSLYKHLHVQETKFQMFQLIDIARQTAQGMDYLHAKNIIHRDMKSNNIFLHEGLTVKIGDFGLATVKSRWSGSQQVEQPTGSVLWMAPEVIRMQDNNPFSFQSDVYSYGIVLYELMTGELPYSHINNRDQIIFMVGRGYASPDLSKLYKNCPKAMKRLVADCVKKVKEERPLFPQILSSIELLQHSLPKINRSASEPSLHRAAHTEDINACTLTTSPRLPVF

What is called inhibition is the relative decrease from the control value, in per cent. As for `COc1cc(C)c(N(C)C(=O)CN(C)C)cc1Nc1nc(Nc2cccc(F)c2C(N)=O)c2cc[nH]c2n1`, the inhibition was -2.22% in test [1]; 0.53% in test [2]; 2% in [3]; -0.09% in test [4]; 1.09% in [5]; 1.42% in test [6]. Further, the inhibition in test [7] was 2.03%; in test [8], 0.68%; in test [9] it was -1.64%; in test [10], 1.86%; in test [11], -0.84%; in test [12] it was 0.04%. For the same compound, the inhibition in [13] was -3.38%; in test [14], -1.25%; in test [15] it was -6.34%; in test [16], 1.62%; in [17], 3.95%; in test [18], 2.25%. In addition, the results for the inhibition in test [19] and in test [20] were 3.53% and -0.36%, respectively.

Consider `COc1cccc(-n2cnc3c(N/N=C/c4ccncc4)ncnc32)c1`, for which the inhibition is -3.96% in test [1]; 6.79% in test [2]; 19% in test [3]; -1.12% in [4]; 1.4% in test [5]; 0.88% in test [6]. The inhibition is 6.95% in [7]; 7.7% in [8]; 3.46% in test [9]; 1.07% in test [10]; 4.59% in test [11]; 7.55% in [12]. Besides, the inhibition in test [13] was 36.4%; in test [14], -2.42%; in test [15] it was -3.33%; in test [16], -0.31%; in test [17], -1.09%; in [18], -0.89%. Also, the values for the inhibition in test [19] and in test [20] were -0.68% and -3.41%, respectively.

Consider `C#Cc1cccc(Nc2ncnc3ccc(OCCCCNCCS(C)(=O)=O)cc23)c1`, for which the inhibition in test [1] was -1.61%; in test [2], 10.5%; in test [3], 15.5%; in test [4], 2.51%; in [5], 4.95%; in test [6], 1.29%. Further, the inhibition in test [7] is 2.94%; in test [8], 3.91%; in test [9], -1.47%; in test [10], 2.65%; in test [11], 8.46%; in test [12] it was 4.13%. The inhibition is 12.3% in test [13]; -1.39% in test [14]; -2.29% in test [15]; 8.08% in [16]; 6.4% in test [17]; 8.35% in test [18]. The inhibition is 5.48% in test [19] and -5.79% in [20].

Consider `O=C(Nc1ccc(Oc2ccc3[nH]c(NC(=O)c4ccccc4)nc3c2)cc1)Nc1cc(C(F)(F)F)ccc1F`, for which the inhibition in [1] stood at 0.83%; in test [2] it was 9.57%; in test [3] it was 7.53%; in test [4], 5.53%; in [5] it was 39.3%; in [6], 6.63%. Further, the inhibition in [7] was 53.4%; in test [8], -0.18%; in test [9], -0.97%; in test [10], 2.33%; in test [11], 16.8%; in [12] it was 1.01%. Besides, the inhibition in [13] is 7.23%; in test [14] it was -1.74%; in test [15] it was 1.65%; in test [16] it was 4.48%; in test [17], 33.4%; in test [18], 5.24%. The inhibition in test [19] is 42.7%; in test [20] it was -3.16%.

Consider `CCS(=O)(=O)c1ccc(OC)c(Nc2ncc(-c3cccc(-c4ccccc4F)c3)o2)c1`, for which the inhibition worked out at 16.3% in [1]; 11.9% in [2]; 52.1% in test [3]; 24.9% in [4]; 68.4% in test [5]; 6.25% in [6]. The inhibition in test [7] was found to be 30%; in [8], 5.31%; in test [9] it was 1.31%; in test [10], 3.28%; in test [11] it was 19.6%; in [12] it was 25.7%. Moreover, the inhibition in test [13] is 73%; in test [14], 1.06%; in test [15], -0.05%; in test [16], 1.09%; in test [17], 1.46%; in test [18], 0.74%. Besides, the inhibition in test [19] is 1.89%; in [20] it was -0.07%.

Consider `NC(=O)c1cc(-c2ccc(F)cc2)cc(-c2ccncc2)c1N`, for which the inhibition in [1] is -0.36%; in test [2], 5.32%; in test [3], 3.24%; in test [4] it was 0.41%; in test [5], 0.85%; in [6], 3.14%. Also, the inhibition was 2.01% in [7]; -6.54% in [8]; -2.58% in test [9]; 4.68% in test [10]; 3.84% in test [11]; 3.3% in test [12]. The inhibition was 8.03% in [13]; 3.36% in test [14]; 4.08% in [15]; 6.39% in [16]; 7.79% in [17]; 7.49% in [18]. For the same compound, the inhibition in test [19] was 7.36%; in [20] it was 0.54%.
